Here are results for five compounds from PubChem BioAssay.

Test [1] concerns Plasmodium falciparum Sir2 (PF13_0152, Sir2A). The test is described as follows: Plasmodium falciparum Sir2A binding compounds – biochemical, small-molecule microarray, 635 nm fluorescence, primary screen (AID 1098).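 Note: score merges spot fluorescence intensity with its signal-to-noise ratio.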 As to conditions: fluorescence 635 nm, higher = more signal.
Test [2] in a line: probe aDKK1 binding to arrayed compounds – biochemical, biotinylated probe, 635/667 nm fluorescence, primary screen (AID 1099).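 Note: score merges 667nm spot fluorescence with signal to noise across triplicate slides.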 Particulars: small-molecule microarray, higher = more signal.
Test [3] is described as follows: probe aCHRDL2 binding to arrayed compounds – biochemical, biotinylated probe, 635/667 nm fluorescence, primary screen (AID 1100). Particulars: small-molecule microarray, higher = more signal.
A short description of test [4]: change in splice reporter luminescence, either direction, cell-based, HEK293, spliceosome inhibition project, primary screen (AID 1101).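 Note: HEK293 cells carrying a splicing-competent luciferase reporter gene; test concentration not given here.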 Particulars: HEK293 splicing luciferase reporter, 24 h, higher = more signal, called active from +8 up or from −8 down.
The target of test [5] is Fibroblast growth factor 10 (Homo sapiens) (UniProt O15520). The test is described as follows: compounds binding fibroblast growth factor 10 – biochemical, small-molecule microarray, 635 nm fluorescence, primary screen (AID 1102). Particulars: FGF10 binding, fluorescence 635 nm, higher = more signal.
Chain of Fibroblast growth factor 10 (Homo sapiens) (O15520 whole entry, looked up): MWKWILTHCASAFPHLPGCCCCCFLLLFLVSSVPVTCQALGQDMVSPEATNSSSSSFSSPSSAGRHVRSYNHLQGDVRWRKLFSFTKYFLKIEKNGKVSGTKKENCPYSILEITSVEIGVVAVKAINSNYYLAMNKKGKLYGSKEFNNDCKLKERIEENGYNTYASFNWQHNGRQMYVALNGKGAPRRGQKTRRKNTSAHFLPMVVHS
Test [6] relates to glycogen synthase kinase-3 (GSK3A per assay name; protocol says GSK3B). Kind of test: compounds binding glycogen synthase kinase-3 – biochemical, small-molecule microarray, 635 nm fluorescence, GSK3A, primary screen (AID 1103). Note: the record names both GSK3A and GSK3B. Particulars: fluorescence 635 nm, higher = more signal.
In test [7] the target is Epidermal growth factor receptor (Homo sapiens) (UniProt P00533). Kind of test: compounds binding epidermal growth factor receptor – biochemical, small-molecule microarray, 635 nm fluorescence, primary screen (AID 1104).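 Note: score merges 667 nm emission intensity with spot signal to noise over triplicate slides.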 As to conditions: EGFR binding, higher = more signal.
Chain of Epidermal growth factor receptor (Homo sapiens) (P00533 whole entry, looked up): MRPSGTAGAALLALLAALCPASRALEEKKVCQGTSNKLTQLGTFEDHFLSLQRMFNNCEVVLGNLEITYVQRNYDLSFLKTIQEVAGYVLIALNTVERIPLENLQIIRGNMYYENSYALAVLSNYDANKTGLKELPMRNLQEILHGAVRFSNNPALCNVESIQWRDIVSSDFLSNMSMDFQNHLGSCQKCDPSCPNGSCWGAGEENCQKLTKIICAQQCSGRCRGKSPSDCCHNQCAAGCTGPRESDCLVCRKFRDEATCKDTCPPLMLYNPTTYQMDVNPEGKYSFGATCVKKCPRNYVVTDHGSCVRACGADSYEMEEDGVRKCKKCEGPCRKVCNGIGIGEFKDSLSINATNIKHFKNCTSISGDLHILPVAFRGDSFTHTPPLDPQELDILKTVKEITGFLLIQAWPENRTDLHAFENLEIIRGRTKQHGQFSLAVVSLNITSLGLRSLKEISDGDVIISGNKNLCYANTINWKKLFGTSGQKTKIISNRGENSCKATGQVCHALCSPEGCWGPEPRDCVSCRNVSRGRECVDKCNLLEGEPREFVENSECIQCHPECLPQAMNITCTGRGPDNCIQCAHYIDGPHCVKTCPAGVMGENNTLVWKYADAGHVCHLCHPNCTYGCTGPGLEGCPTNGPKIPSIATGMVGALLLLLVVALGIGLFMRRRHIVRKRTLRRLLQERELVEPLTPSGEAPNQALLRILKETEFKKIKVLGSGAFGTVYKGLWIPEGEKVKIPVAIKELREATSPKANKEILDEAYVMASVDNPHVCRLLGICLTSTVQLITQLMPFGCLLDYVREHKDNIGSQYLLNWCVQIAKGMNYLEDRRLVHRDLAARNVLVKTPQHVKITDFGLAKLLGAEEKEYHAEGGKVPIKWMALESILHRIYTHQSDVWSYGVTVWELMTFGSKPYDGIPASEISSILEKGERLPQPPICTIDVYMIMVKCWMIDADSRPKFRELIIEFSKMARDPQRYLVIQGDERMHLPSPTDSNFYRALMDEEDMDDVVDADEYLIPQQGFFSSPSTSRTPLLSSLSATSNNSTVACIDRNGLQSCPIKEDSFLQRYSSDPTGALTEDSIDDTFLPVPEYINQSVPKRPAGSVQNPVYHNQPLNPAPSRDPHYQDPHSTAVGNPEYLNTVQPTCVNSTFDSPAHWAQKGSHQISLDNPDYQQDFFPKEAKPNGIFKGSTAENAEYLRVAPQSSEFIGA
Test [8] concerns the target Follistatin-related protein 3 (Homo sapiens) (UniProt O95633). Kind of test: compounds binding follistatin-related protein 3 – biochemical, small-molecule microarray, 635 nm fluorescence, primary screen (AID 1105).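 Note: score merges emission near 667 nm and signal to noise per printed spot across three slides.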 Particulars: FSTL3 binding, higher = more signal.
Test [9] concerns the target Dickkopf-related protein 1 (Homo sapiens) (UniProt O94907). Kind of test: small molecules binding DKK1 protein – biochemical, small-molecule microarray, 635 nm fluorescence scan, primary screen (AID 1106).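 Note: score merges emission near 667 nm with signal to noise over three replicate slides.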 As to conditions: higher = more signal.
In test [10] the test system is Inhibin beta A chain (activin A). Kind of test: small molecules binding activin A – biochemical, small-molecule microarray, 635 nm fluorescence scan, primary screen (AID 1107).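 Note: mouse activin A protein probed at 4.33 µg/mL on printed slides; score merges bound-protein fluorescence near 667 nm with spot signal-to-noise.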 As to conditions: INHBA, higher = more signal.
In test [11] the test system is Human papillomavirus type 1a protein E7 (residues 44-93). The test is described as follows: small molecules binding HPV E7 44-93 – biochemical, small-molecule microarray, residues 44-93, 635 nm fluorescence, primary screen (AID 1108).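 Note: E7 fragment applied at 1 µg/mL in TBST for 1 h at 4 C; score combines spot fluorescence with its signal to noise ratio.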 Particulars: fluorescence 635 nm, higher = more signal.
A short description of test [12]: hepatitis C replication reporter changes, two-sided – Huh7 cells, luciferase reporter, HCV replication inhibitor project, primary screen (AID 1109).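 Note: huh7 hepatoma cells harbouring a luciferase neomycin HCV replicon reporter; luciferase luminescence as measure of HCV replicon replication; test concentration not given here.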 As to conditions: Huh7 HCV replicon luciferase reporter, 48 h; higher = more signal.
Test [13] addresses Left-right determination factor 2 (Homo sapiens) (UniProt O00292). The test is described as follows: small molecules binding LEFTY2 protein – biochemical, small-molecule microarray, 635 nm fluorescence scan, primary screen (AID 1110). As to conditions: higher = more signal.
In test [14] the target is Calmodulin-1 (Homo sapiens) (UniProt P0DP23). The test is described as follows: small molecules binding calmodulin-1 with EGTA – biochemical, small-molecule microarray, Cy5-labelled CALM1, profiling panel (AID 1111).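 Note: labelled calmodulin applied in Tris saline Tween buffer holding calcium plus EGTA and DTT.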 As to conditions: Cy5-CALM1 binding fluorescence, higher = more signal.
The target is the same in test [15]. Kind of test: small molecules binding Ca-loaded calmodulin-1 – biochemical, small-molecule microarray, Cy5-labelled CALM1, plus calcium, artefact control for SMM control-protein annotation, profiling panel (AID 1112).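 Note: score merges spot fluorescence with signal to noise from triplicate slides.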 As to conditions: Cy5-CALM1 binding fluorescence, higher = more signal.
Test [16] can be described thus: probe aWnt5a binding to arrayed compounds – biochemical, biotinylated probe, 635/667 nm fluorescence, primary screen (AID 1113).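 Note: score merges 667 nm fluorescence intensity with signal-to-noise per printed feature.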 As to conditions: small-molecule microarray, higher = more signal.
A short description of test [17]: probe aShh binding to arrayed compounds – biochemical, biotinylated probe, 635/667 nm fluorescence, primary screen (AID 1114).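 Note: probe is biotin-labelled aShh protein from a stem cell growth factor screen; measures binding of labelled protein to compounds printed on the slide; score merges feature fluorescence at 667 nm with signal-to-noise.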 As to conditions: small-molecule microarray, higher = more signal.
A short description of test [18]: probe aNog binding to arrayed compounds – biochemical, biotinylated probe, 635/667 nm fluorescence, primary screen (AID 1115).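 Note: probe is biotinylated aNog protein used at 0.15 µg/mL for 1 h at 4 C; z-score combines 667 nm fluorescence of each spot with its signal to noise.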 As to conditions: small-molecule microarray, higher = more signal.
Test [19] concerns the target Torsin-1A-interacting protein 1 (Homo sapiens) (UniProt Q5JTV8). The test is described as follows: compound microarray binding of lysate hLAP1 – cell lysate, small-molecule microarray, COS7 lysate, 635/667 nm fluorescence, primary screen (AID 1116). Particulars: 635 nm fluorescence, higher = more signal.
Test [20] addresses Alpha-bungarotoxin (Bungarus multicinctus) (UniProt P60615). The test is described as follows: compounds binding labelled alpha-BTX control protein – biochemical, small-molecule microarray, Alexa647 label, 635/667 nm fluorescence, artefact control for SMM control protein annotation, profiling panel (AID 1117). Particulars: alpha-BTX-A647 binding fluorescence, higher = more signal.

The source made the active and inactive calls.

Chain of Left-right determination factor 2 (Homo sapiens) (O00292 whole entry, looked up): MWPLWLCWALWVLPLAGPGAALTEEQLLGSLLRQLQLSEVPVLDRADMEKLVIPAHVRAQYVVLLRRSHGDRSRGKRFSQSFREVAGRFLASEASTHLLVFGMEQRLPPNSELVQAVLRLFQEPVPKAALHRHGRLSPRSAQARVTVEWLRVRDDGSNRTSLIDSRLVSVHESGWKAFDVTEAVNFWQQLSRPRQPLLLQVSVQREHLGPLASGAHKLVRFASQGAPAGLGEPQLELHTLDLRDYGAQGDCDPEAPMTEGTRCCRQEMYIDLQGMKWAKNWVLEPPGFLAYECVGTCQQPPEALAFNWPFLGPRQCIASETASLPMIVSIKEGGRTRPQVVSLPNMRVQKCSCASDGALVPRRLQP
Chain of Follistatin-related protein 3 (Homo sapiens) (O95633 whole entry, looked up): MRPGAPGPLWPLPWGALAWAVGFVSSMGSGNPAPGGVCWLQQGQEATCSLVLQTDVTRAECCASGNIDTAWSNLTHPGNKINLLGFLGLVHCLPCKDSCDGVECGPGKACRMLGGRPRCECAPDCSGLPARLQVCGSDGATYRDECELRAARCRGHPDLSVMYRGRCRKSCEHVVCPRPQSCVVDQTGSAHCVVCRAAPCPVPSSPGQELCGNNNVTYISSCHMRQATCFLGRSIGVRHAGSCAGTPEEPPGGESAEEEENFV
Chain of Alpha-bungarotoxin (Bungarus multicinctus) (P60615 whole entry, looked up): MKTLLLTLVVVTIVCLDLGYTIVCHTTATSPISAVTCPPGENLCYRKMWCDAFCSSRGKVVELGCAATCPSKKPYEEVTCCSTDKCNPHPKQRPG
Chain of Torsin-1A-interacting protein 1 (Homo sapiens) (Q5JTV8 whole entry, looked up): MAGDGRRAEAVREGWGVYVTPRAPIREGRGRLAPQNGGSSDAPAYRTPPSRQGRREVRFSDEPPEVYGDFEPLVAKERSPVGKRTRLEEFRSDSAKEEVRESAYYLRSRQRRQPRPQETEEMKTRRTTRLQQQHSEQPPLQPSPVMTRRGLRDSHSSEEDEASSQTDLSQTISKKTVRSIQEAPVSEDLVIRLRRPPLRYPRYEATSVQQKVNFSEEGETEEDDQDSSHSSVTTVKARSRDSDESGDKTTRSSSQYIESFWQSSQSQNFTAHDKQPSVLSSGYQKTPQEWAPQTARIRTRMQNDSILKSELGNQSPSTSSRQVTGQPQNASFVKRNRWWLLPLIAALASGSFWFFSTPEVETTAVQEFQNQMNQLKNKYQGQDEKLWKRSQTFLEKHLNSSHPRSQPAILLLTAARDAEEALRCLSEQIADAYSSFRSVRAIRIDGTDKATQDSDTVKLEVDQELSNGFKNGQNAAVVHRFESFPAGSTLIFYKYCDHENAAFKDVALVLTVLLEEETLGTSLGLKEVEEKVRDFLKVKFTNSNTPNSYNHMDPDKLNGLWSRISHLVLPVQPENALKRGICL
Chain of Dickkopf-related protein 1 (Homo sapiens) (O94907 whole entry, looked up): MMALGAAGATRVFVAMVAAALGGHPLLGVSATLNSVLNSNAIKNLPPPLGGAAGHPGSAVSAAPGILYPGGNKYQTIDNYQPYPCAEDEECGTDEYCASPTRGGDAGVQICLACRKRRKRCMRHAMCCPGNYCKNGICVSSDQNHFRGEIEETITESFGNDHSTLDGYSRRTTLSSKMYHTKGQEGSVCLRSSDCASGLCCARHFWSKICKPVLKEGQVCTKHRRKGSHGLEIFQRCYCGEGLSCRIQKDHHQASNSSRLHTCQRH

On to `CC(C)C[C@@H]1NC(=O)[C@H]2C[C@@H](C(=O)NCCCCCN)[C@@H](c3cccc(OCCO)c3)N2C1=O`, for which the composite z-score is 0.481 in test [1]; 0.206 in test [2]; 0.235 in test [3]; -0.361 in test [5]; -0.389 in test [6]; 0.125 in test [7]. The composite z-score was -0.348 in [8]; 0.183 in test [9]; -0.762 in test [10]; -1.01 in [11]; -0.0189 in test [13]; 0.331 in test [14]. Also, the composite z-score in test [15] was 0.422; in [16], -0.103; in test [17], -0.138; in test [18], -0.157; in test [19], 2.08; in test [20], 1.03. Besides, the z-score in test [4] was -1.76 (inactive); in test [12], 0.335.

As to `C=CCNC(=O)[C@@H]1[C@H]2C(=O)O[C@H](c3ccccc3)[C@H](c3ccccc3)N2[C@H](c2ccc(O)cc2)[C@@]12C(=O)N(C(=O)OCCOC)c1ccc(C#CCCO)cc12`, the composite z-score was found to be 1.25 in test [1]; 0.373 in test [2]; 0.42 in test [3]; 1.37 in test [5]; 1.04 in test [6]; 0.683 in test [7]. In addition, the composite z-score in test [8] was 1.12; in [9], 0.921; in test [10], 0.616; in test [11] it was -0.472; in [13], 0.863; in [14] it was 0.355. The composite z-score in test [15] is 0.349; in [16], -0.0276; in [17] it was -0.0011; in test [18] it was 0.565; in test [19], 0.394; in test [20] it was 2.29. Besides, the z-score in test [4] is -0.591 (inactive); in test [12], -0.118.

For the compound `Cc1ccc([C@H]2C(C(=O)O)=C[C@@H](C(C)(C)C)N2S(=O)(=O)c2ccc(C)cc2)cc1`, the composite z-score is 1.03 in test [1]; 1.05 in test [2]; 1.06 in test [3]; 1.1 in [5]; 1.31 in [6]; 0.0496 in test [7]. In addition, the composite z-score in test [8] was 1.17; in test [9], -0.591; in [10] it was 0.265; in test [11], 1.41; in test [13], 0.326; in [14] it was 1.94. Also, the composite z-score in test [15] turned out to be 0.516; in test [16] it was 0.058; in [17], 0.348; in [18] it was 1.34; in test [19] it was 1.4; in test [20], 1.43. For the same compound, the z-score in test [4] is 0.0856 (inactive); in test [12] it was 0.0372.

As for `COc1ccc([Si](C)(C)[C@H]2[C@H](CCO)O[C@@]3(C(=O)N(Cc4ccccc4)c4ccc(N5C(=O)c6ccccc6Oc6ccccc65)cc43)[C@@H]2C)cc1`, the composite z-score in test [1] is 0.365; in test [2] it was -0.167; in test [3], -0.123; in test [5], 0.0351; in test [6], -0.512; in test [7], -0.124. Besides, the composite z-score is -0.734 in [8]; 0.0449 in test [9]; 0.201 in test [10]; 0.647 in test [11]; -0.358 in test [13]; 0.425 in test [14]. The composite z-score worked out at 0.773 in test [15]; 0.0431 in test [16]; 0.213 in [17]; 0.195 in test [18]; 0.323 in [19]; 0.178 in test [20]. The z-score in [4] is -0.916 (inactive); in test [12], -4.49.

Regarding `COc1cc2c(cc1OC)CN(C(=O)[C@@H]1[C@H]3C(=O)O[C@H](c4ccccc4)[C@H](c4ccccc4)N3[C@H](c3ccc(O)cc3)[C@@]13C(=O)Nc1ccc(C#CCCO)cc13)CC2`, the composite z-score in [1] is 0.552; in [2], -0.0984; in [3] it was 0.562; in test [5] it was 1.19; in test [6], 0.422; in [7] it was -0.0629. For the same compound, the composite z-score in [8] came to 0.547; in [9], 0.755; in [10], 0.924; in test [11] it was 1.12; in [13], 0.686; in test [14] it was 0.758. Moreover, the composite z-score was -0.224 in [15]; -0.0538 in test [16]; -0.11 in [17]; -0.102 in test [18]; 0.678 in test [19]; 0.319 in test [20]. Further, the results for the z-score in [4] and in [12] were -0.117 (inactive) and -1.09, respectively.
